According to PubChem BioAssay (NCI):
About 83,000 compounds went through this panel and 20% of them were active in at least one assay; those are over-represented in the sample as a whole.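 A percent growth of 40 corresponds to 60% growth inhibition; 0 means no net growth; -100 means all cells died. Active threshold: below 10.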 Unmarked numbers belong to inactive results. Activity calls are given as the source filed them.

Legend:
Assay in all cases: NCI-60 one-dose screen, 48 h (100 = growth as untreated, 0 = no growth, -100 = all killed)
Details in all cases: 10 µM unless noted
NCI-H23 lung = test system: NCI-H23 lung
NCI-H226 lung = test system: NCI-H226 lung
NCI-H322M lung = test system: NCI-H322M lung
HOP-62 NSCLC = test system: HOP-62 NSCLC
NCI-H460 lung = test system: NCI-H460 lung
HOP-92 NSCLC = test system: HOP-92 NSCLC
NCI-H522 lung = test system: NCI-H522 lung
A549/ATCC NSCLC = test system: A549/ATCC NSCLC
786-0 renal = test system: 786-0 renal
COLO 205 colon = test system: COLO 205 colon
DU-145 prostate = test system: DU-145 prostate
K-562 leukemia = test system: K-562 leukemia
MALME-3M melanoma = test system: MALME-3M melanoma
MDA-MB-231 breast = test system: MDA-MB-231 breast
RXF 393 renal = test system: RXF 393 renal
SF-268 CNS = test system: SF-268 CNS
SF-295 CNS = test system: SF-295 CNS
SF-539 CNS = test system: SF-539 CNS
UACC-257 melanoma = test system: UACC-257 melanoma
M14 melanoma = test system: M14 melanoma

COc1cc(-c2csc(NC(=O)Nc3cccc(C(F)(F)F)c3)n2)cc(OC)c1OC
growth (NCI-H23 lung): 27.8%
growth (NCI-H226 lung): 55.6%
growth (NCI-H322M lung): 68.3%
growth (HOP-62 NSCLC): 63.6%
growth (NCI-H460 lung): 53.8%
growth (HOP-92 NSCLC): 47.8%
growth (NCI-H522 lung): 40.7%
growth (A549/ATCC NSCLC): 34.2%
growth (786-0 renal): 64.2%
growth (COLO 205 colon): 75.4%
growth (DU-145 prostate): 55.9%
growth (K-562 leukemia): 31.6%
growth (MALME-3M melanoma): 88.3%
growth (MDA-MB-231 breast): 63.8%
growth (RXF 393 renal): 71.4%
growth (SF-268 CNS): 65%
growth (SF-295 CNS): 21.7%
growth (SF-539 CNS): 67.1%
growth (UACC-257 melanoma): 83.2%

CC(=O)OC1Oc2cc(C)c(C)cc2-c2oc(=O)c(-c3cc4ccccc4oc3=O)cc21 (centres undefined)
growth (NCI-H23 lung): 85.6%
growth (NCI-H226 lung): 124%
growth (NCI-H322M lung): 126%
growth (HOP-62 NSCLC): 109%
growth (NCI-H460 lung): 108%
growth (HOP-92 NSCLC): 88.3%
growth (NCI-H522 lung): 82.9%
growth (A549/ATCC NSCLC): 113%
growth (786-0 renal): 79.7%
growth (COLO 205 colon): 121%
growth (DU-145 prostate): 89.7%
growth (K-562 leukemia): 106%
growth (MALME-3M melanoma): 107%
growth (MDA-MB-231 breast): 92.4%
growth (RXF 393 renal): -1.16% (active)
growth (SF-268 CNS): 61.3%
growth (SF-295 CNS): 76%
growth (SF-539 CNS): 88.4%
growth (UACC-257 melanoma): 117%
growth (M14 melanoma): 96.3%

O=C(CI)NCCNc1cccc2c(S(=O)(=O)O)cccc12
growth (NCI-H23 lung): 95.1%
growth (NCI-H226 lung): 103%
growth (NCI-H322M lung): 98%
growth (HOP-62 NSCLC): 107%
growth (NCI-H460 lung): 105%
growth (HOP-92 NSCLC): 102%
growth (NCI-H522 lung): 107%
growth (A549/ATCC NSCLC): 110%
growth (786-0 renal): 101%
growth (COLO 205 colon): 105%
growth (DU-145 prostate): 96.3%
growth (K-562 leukemia): 110%
growth (MALME-3M melanoma): 103%
growth (MDA-MB-231 breast): 93.5%
growth (RXF 393 renal): 101%
growth (SF-268 CNS): 93.3%
growth (SF-295 CNS): 98.5%
growth (SF-539 CNS): 105%
growth (UACC-257 melanoma): 108%
growth (M14 melanoma): 98.4%

Oc1c(C(c2ccc(F)cc2)N2CCCCC2)ccc2cncnc12 (centres undefined)
growth (NCI-H23 lung): 16.1%
growth (NCI-H226 lung): -0.0481% (active)
growth (NCI-H322M lung): 19.4%
growth (HOP-62 NSCLC): 11.6%
growth (NCI-H460 lung): 4.38% (active)
growth (HOP-92 NSCLC): -14.4% (active)
growth (NCI-H522 lung): 4.34% (active)
growth (A549/ATCC NSCLC): 5.08% (active)
growth (786-0 renal): 23.1%
growth (COLO 205 colon): -30.1% (active)
growth (DU-145 prostate): 23.3%
growth (K-562 leukemia): 10.4%
growth (MALME-3M melanoma): 3.63% (active)
growth (MDA-MB-231 breast): 14.4%
growth (RXF 393 renal): 31.1%
growth (SF-268 CNS): 20.9%
growth (SF-295 CNS): -1.59% (active)
growth (SF-539 CNS): 13.9%
growth (UACC-257 melanoma): 0.316% (active)
growth (M14 melanoma): 15.7%

C1=C\CCCCN2CC[C@H]3[C@H](CCCC/C=C\CCCN4C[C@@H](CCCCC/1)C[C@@H]3C4)C2
growth (NCI-H23 lung): 79.5%
growth (NCI-H226 lung): 110%
growth (NCI-H322M lung): 108%
growth (HOP-62 NSCLC): 76.3%
growth (NCI-H460 lung): 51.8%
growth (HOP-92 NSCLC): 17.6%
growth (NCI-H522 lung): 47.8%
growth (A549/ATCC NSCLC): 48.9%
growth (786-0 renal): 73.2%
growth (COLO 205 colon): -64.3% (active)
growth (DU-145 prostate): 93.9%
growth (K-562 leukemia): -19.5% (active)
growth (MALME-3M melanoma): 98.9%
growth (MDA-MB-231 breast): 73.9%
growth (RXF 393 renal): -43.3% (active)
growth (SF-268 CNS): 73.8%
growth (SF-295 CNS): 51.3%
growth (SF-539 CNS): 31.3%
growth (UACC-257 melanoma): 84.7%
growth (M14 melanoma): 1.72% (active)

FC1(F)CCN(Cc2c[nH]c3cc(Cl)ccc23)C[C@H]1CCc1ccccc1
growth (NCI-H23 lung): 67.7%
growth (NCI-H226 lung): 43.5%
growth (NCI-H322M lung): 84.3%
growth (HOP-62 NSCLC): 46.1%
growth (NCI-H460 lung): 42.8%
growth (HOP-92 NSCLC): 37.3%
growth (NCI-H522 lung): 67.6%
growth (A549/ATCC NSCLC): 43%
growth (786-0 renal): 66.9%
growth (COLO 205 colon): 69.5%
growth (DU-145 prostate): 65%
growth (K-562 leukemia): 31.4%
growth (MALME-3M melanoma): 77.1%
growth (MDA-MB-231 breast): 68.9%
growth (RXF 393 renal): 64.3%
growth (SF-268 CNS): 72.1%
growth (SF-295 CNS): 54.5%
growth (SF-539 CNS): 88.6%
growth (UACC-257 melanoma): 53.2%
growth (M14 melanoma): 60%

COc1cccc2nc(Nc3cccc(NC(=O)c4cc(N5CCOCC5)cc(C(F)(F)F)c4)c3)ccc12
growth (NCI-H23 lung): 78.4%
growth (NCI-H226 lung): 47.8%
growth (NCI-H322M lung): 68.6%
growth (HOP-62 NSCLC): 78.6%
growth (NCI-H460 lung): 49.2%
growth (HOP-92 NSCLC): 47.9%
growth (NCI-H522 lung): 81.3%
growth (A549/ATCC NSCLC): 37.3%
growth (786-0 renal): 65.8%
growth (COLO 205 colon): 62.5%
growth (DU-145 prostate): 59.9%
growth (K-562 leukemia): 45%
growth (MALME-3M melanoma): 91.3%
growth (MDA-MB-231 breast): 93.3%
growth (RXF 393 renal): 51.4%
growth (SF-268 CNS): 59.9%
growth (SF-295 CNS): 58.4%
growth (SF-539 CNS): 82%
growth (UACC-257 melanoma): 57.1%
growth (M14 melanoma): 52.5%

CC(=O)Nc1nonc1-c1nc2ccccc2n1Cc1ccc(C(C)(C)C)cc1
growth (NCI-H23 lung): 86.7%
growth (NCI-H226 lung): 76.6%
growth (NCI-H322M lung): 83%
growth (HOP-62 NSCLC): 101%
growth (NCI-H460 lung): 79.3%
growth (HOP-92 NSCLC): 57.1%
growth (NCI-H522 lung): 85.1%
growth (A549/ATCC NSCLC): 72.2%
growth (786-0 renal): 70.2%
growth (COLO 205 colon): 98.5%
growth (DU-145 prostate): 79.9%
growth (K-562 leukemia): 30.2%
growth (MALME-3M melanoma): 90.5%
growth (MDA-MB-231 breast): 92.8%
growth (RXF 393 renal): 65.8%
growth (SF-268 CNS): 67.2%
growth (SF-295 CNS): 79.6%
growth (SF-539 CNS): 89%
growth (UACC-257 melanoma): 92%
growth (M14 melanoma): 92%
